Bioassay records deposited in PubChem by several laboratories.
These entries were drawn from the full list.
CYP2C19 inh = blockers of cytochrome P450 2C19 activity – biochemical, luminescence, ADME assay, primary screen; CYP2C19 Supersomes, luciferin-H EGE luminescence, 30 min; inhibition, % at 5 µM; 21% of 96,000 active; AID 778, 2007;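 active means CYP2C19 inhibition above a set limit at 5 µM in the primary screen, cut at about 50% in these data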
CYP2C9 act = human CYP2C9 activators, primary screen, biochemical, luminescence | Cytochrome P450 2C9 (Homo sapiens), P11712 | 1.4% of 96,000 active | activation factor at 5 µM | recombinant CYP2C9, luciferin-H conversion; stronger effect = higher value; factor 1 = untreated enzyme, 0 = blocked;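 active means activation factor of 2 or more for CYP2C9 at a 5 µM dose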
PostGolgi yeast = phenotypic screen on post-Golgi transport, primary screen; post-Golgi transport phenotypic cell assay; inhibition, % at 10 µM; 0.9% of 98,000 active;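 further: yeast cells grown in 1536-well plates; yeast grown about 18 h at 30C before absorbance read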
PostGolgi ctrl = growth inhibition of yeast control strain, primary screen, counter-screen for post-Golgi transport modulator project; efflux-deficient yeast background strain, growth absorbance A615, 16 h; inhibition, % at 10 µM; 5% of 98,000 active; AID 738, 2007
CYP2C9 inh = blockers of cytochrome P450 2C9 activity – biochemical, luminescence, ADME assay, primary screen; CYP2C9 Supersomes, luciferin-H conversion; 20% of 96,000 active; inhibition, % at 5 µM;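 active means blocking of liver enzyme CYP2C9 beyond about 50% at 5 µM, limit read from the data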
CYP2C19 activ = human CYP2C19 activators, primary screen, biochemical, luminescence. AID 1025, 2008. 96,000 tested, under 10 active. activation factor at 5 µM. recombinant CYP2C19, luciferin-H EGE luminescence; stronger effect = higher value; 0 = fully inhibited enzyme, 1 = untreated enzyme. Cytochrome P450 2C19 (Homo sapiens), P33261;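 active means activation factor of at least 2 at 5 µM in the primary screen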
Of the large screens only hits and unclear results are named; the others gave an inactive call. Unless noted, no stated cut-off is given here; in the data, active means inhibition above about 30%; inactive means the rest.

COc1ccc(CCNCc2ccccn2)cc1OC	none
CCC(C)N1CCN(C(=O)Cc2ccccc2)CC1 (configuration not stated)	none
CCC(=O)c1cn(Cc2ccc(C#N)cc2)c2ccccc12	none
CCN(CC)C(=O)c1ccc(NC(=O)c2cccc(F)c2)cc1	none
COC(=O)C1=C(N)Oc2c(c(=O)oc3ccccc23)C1c1cccnc1 (configuration not stated)	CYP2C9 inh 91.5
CN(Cc1ccccc1)C(=C(Cl)Cl)/C(=C1/NCCN1Cc1ccc(Cl)nc1)[N+](=O)[O-]	CYP2C19 inh 93
